The source of these data is PubChem BioAssay AID485346 (Sanford-Burnham Center for Chemical Genomics, 2010).

The whole screen tested about 330,000 compounds, of which about 10,000 (3%) were called active. The list comes from a sample in which actives are over-represented; it also holds similar structures and randomly drawn compounds. Values without a mark were called inactive.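 Rule for the calls: active = inhibition of at least 50% at 8 µM in the primary screen; inactive = the rest.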

The experiment deals with Protein Mdm4 (Homo sapiens) + E3 ubiquitin-protein ligase Mdm2 (Homo sapiens) (UniProt O15151+Q00987). The experiment is described as follows: disruptors of Mdm2/MdmX RING complex – cell-based, luminescence, split luciferase, SaOS-2, uHTS, primary screen (AID 485346). The settings on record: SaOS-2 split-luciferase Mdm2/MdmX complementation, at 8 µM, stronger effect = higher value.
Protein Mdm4 (Homo sapiens) + E3 ubiquitin-protein ligase Mdm2 (Homo sapiens), sequence (O15151 whole entry, looked up): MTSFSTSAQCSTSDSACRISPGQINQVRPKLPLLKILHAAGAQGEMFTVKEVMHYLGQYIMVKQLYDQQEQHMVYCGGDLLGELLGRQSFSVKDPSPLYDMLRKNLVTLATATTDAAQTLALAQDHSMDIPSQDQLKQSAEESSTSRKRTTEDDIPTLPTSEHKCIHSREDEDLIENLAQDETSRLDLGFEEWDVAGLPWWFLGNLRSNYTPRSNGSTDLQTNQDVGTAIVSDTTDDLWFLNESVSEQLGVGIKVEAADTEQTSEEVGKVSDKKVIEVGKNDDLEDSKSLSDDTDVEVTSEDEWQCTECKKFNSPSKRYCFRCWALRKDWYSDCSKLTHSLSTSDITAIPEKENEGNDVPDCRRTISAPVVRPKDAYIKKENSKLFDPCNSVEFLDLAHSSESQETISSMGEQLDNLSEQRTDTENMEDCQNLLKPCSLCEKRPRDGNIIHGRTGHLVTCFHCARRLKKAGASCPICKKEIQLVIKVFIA
Protein Mdm4 (Homo sapiens) + E3 ubiquitin-protein ligase Mdm2 (Homo sapiens), sequence (Q00987 whole entry, looked up): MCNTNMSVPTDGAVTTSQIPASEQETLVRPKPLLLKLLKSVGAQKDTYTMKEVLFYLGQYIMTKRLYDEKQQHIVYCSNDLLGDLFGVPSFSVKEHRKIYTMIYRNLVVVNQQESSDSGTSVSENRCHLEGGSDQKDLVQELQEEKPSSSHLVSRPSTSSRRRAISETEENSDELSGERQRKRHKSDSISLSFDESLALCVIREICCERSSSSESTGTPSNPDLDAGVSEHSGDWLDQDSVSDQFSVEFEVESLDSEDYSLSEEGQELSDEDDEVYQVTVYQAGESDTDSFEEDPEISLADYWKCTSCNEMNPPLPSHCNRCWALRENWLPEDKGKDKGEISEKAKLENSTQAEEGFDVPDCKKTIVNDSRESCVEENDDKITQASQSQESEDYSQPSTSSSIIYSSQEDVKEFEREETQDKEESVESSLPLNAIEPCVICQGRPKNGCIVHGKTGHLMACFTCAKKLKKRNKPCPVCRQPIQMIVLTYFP
`Cc1c(NC(=O)CCC2CCCCC2)cc(C(=O)N2CCOCC2)cc1[N+](=O)[O-]`: the inhibition – broadly, the change of the read-out against control, counted positive when it falls – is -15.2%.
To `COc1ccccc1NC(=O)CN(c1ccccc1OC)S(=O)(=O)c1ccccc1` belongs -19.5%; to `COc1ccc(N(C(=O)c2ccc(C)cc2)S(=O)(=O)c2cccs2)cc1`, 17.4%; to `Cc1[nH]c(C)c(S(=O)(=O)N2CCN(c3cccc(C(F)(F)F)c3)CC2)c1C(=O)N1CCCC1`, 14.7%.
Turning to `COc1cc(CC(=O)Nc2nc(-c3ccc(F)c(F)c3)cs2)cc(OC)c1OC`, the inhibition was 28.8%.
The figure for `Cc1ccc(C)c(N2CCN(C(=O)CCCCn3c(=O)[nH]c4ccccc4c3=O)CC2)c1` is 8.89%; for `Cc1ccc(/C=C/C(=O)OCC(=O)Nc2cccnc2Cl)cc1` it is 7.79%.
To `Oc1c(Cl)cc(Cl)c(Cl)c1Cc1c(O)c(Cl)cc(Cl)c1Cl` belongs 95% (active); to `c1ccc(-c2cnc(CN3CCN(c4ccccc4)CC3)o2)cc1`, -0.44%.
The figure for `COc1ccccc1NC(=O)/C=C/C(N)=O` is 6.78%.
Regarding `Cc1cc(=O)n2nc(N3CCC(C(=O)Nc4c(F)c(F)c(F)c(F)c4F)CC3)sc2n1`, the inhibition is 8.91%.
To `COc1ccc(-n2c(O)c(C=NCC(c3ccco3)N3CCCC3)c3ccccc3c2=O)cc1OC` (stereo unspecified) belongs 15.6%; to `O=C(C1=C[C@H](c2coc3ccccc3c2=O)C[C@H](OCc2ccc(CO)cc2)O1)N1CCN(Cc2ccccc2)CC1`, 8.82%; to `Cc1cccc(NC(=O)c2nc[nH]c2C(=O)NCC(=O)OCc2ccccc2)c1`, 10.4%.
To `O=C(Nc1cccc(-c2cscn2)c1)C1CCN(Cc2ccsc2)CC1` belongs 12.7%.
The figure for `CC(=O)N1CCc2c(sc(NC(=O)CCS(=O)(=O)c3ccccc3)c2C#N)C1` is 86.2% (active).
Consider `COc1ccc(CC(=O)Nc2sc(Cc3ccccc3)c(C)c2C(N)=O)cc1`, for which the inhibition is -12.1%.
Regarding `Cc1c(/C=N\NC(=O)c2cc3ccccc3o2)c2ccccc2n1C`, the inhibition is 50.8% (active).
In the case of `COc1cccc2sc(N(CCCN(C)C)C(=O)CCS(=O)(=O)c3ccccc3)nc12`, the inhibition is 73.6% (active).
As for `COCCC(=O)Nc1ccc2c(c1)CN(C(=O)CCOC)CC2`, the inhibition is 8.33%.
Turning to `CCN1C(=O)N[C@@H](c2ccccc2)C(C(=O)OC)=C1C`, the inhibition was 6.41%.
With `CC(=O)Nc1ccccc1NC(=O)c1cc(C)cc(C)c1`, the inhibition is -1.21%.
To `O=C(COC(=O)Cn1[nH]c(=O)c2ccccc2c1=O)Nc1c(Cl)cccc1C(F)(F)F` belongs -4.75%; to `CC(C)(C)OC(=O)C[C@H]1C/C=C\C[C@@H](CC(=O)N[C@H](CO)Cc2ccccc2)C(=O)NC[C@@H](c2ccccc2)OC1=O`, 9.47%; to `O=C1Nc2cc(C(=O)N3CCC(N4CCCCC4)CC3)ccc2S/C1=C\c1ccccc1`, 54.5% (active).
To `O=C(Nc1ccc(C(F)(F)F)cc1)c1cccc(-n2cnnn2)c1` belongs -13.9%.
As to `COc1ccc(C(=O)O/N=C(\N)Cc2ccc(Cl)cc2Cl)cc1OC`, the inhibition was 97.2% (active).
On to `CCN1C(=O)[C@@H]2[C@@H](c3ccc(-c4ccc(OC)cc4)c(OC)c3)N3CCC[C@@]3(C(=O)OC)[C@@H]2C1=O`, for which the inhibition is 28.1%.
On to `CCOc1ccc(S(=O)(=O)Nc2cccc(C(=O)NCC3(N4CCCCC4)CCCCC3)c2)cc1`, for which the inhibition was 66.6% (active).
For the molecule `NC(=O)COc1ccc(C23CC4CC(CC(C4)C2)C3)cc1`, the inhibition is -45%.
To `CC1CCCN(CC(O)COCc2ccccc2)C1` (stereo unspecified) belongs 3.39%.
As to `O=C(Nc1cccnc1)c1ccc(Cl)c([N+](=O)[O-])c1`, the inhibition is -11.2%.
Turning to `O=C(C[C@H]1C/C=C\C[C@@H](NC(=O)OCC2c3ccccc3-c3ccccc32)C(=O)O[C@@H](c2ccccc2)CNC1=O)N[C@H](CO)Cc1ccccc1`, the inhibition is 99.8% (active).
To `COC(=O)Cn1nc(-c2ccccc2)c2cc(Cl)ccc21` belongs 10.1%.
As to `c1ccc2c(c1)C(=NC1CCCCC1)NC2=NC1CCCCC1`, the inhibition was 94.3% (active).
To `Cc1ccccc1CNC(=O)CCC(=O)N1Cc2ccccc2Oc2ncccc21` belongs 18.7%; to `CC1(C(=O)OCC(=O)Nc2ncc(Cl)cc2Cl)CC1(Cl)Cl` (stereo unspecified), -3.51%.
The figure for `CCOC(=O)C1=CN(Cc2ccc(Br)cc2)S(=O)(=O)NC1C` (stereo unspecified) is 12.1%.
Turning to `O=C(Nc1nc(-c2ccco2)c(-c2ccco2)s1)c1ccco1`, the inhibition was 27%.
For `C=CCC[C@H](Cc1ccc(F)cc1)C(=O)OC[C@@H](Cc1c[nH]c2ccccc12)NC(=O)[C@H](CC=C)CC(=O)N[C@H](CO)Cc1ccccc1`, the inhibition is 38.1%.
The figure for `CCc1ccc2c(c1)C1(NN=C(c3ccccc3)S1)C(=O)N2` (stereo unspecified) is 73% (active); for `CCC(C)NC(=O)c1nn(C)c(=O)c2ccccc12` (stereo unspecified) it is 0.304%.
As to `COc1ccc(N2CCN(C(=O)CN3C(=O)COc4ccccc43)CC2)cc1`, the inhibition is -8.57%.
Regarding `CSc1nc2ccc(NC(=O)c3c(F)cccc3F)cc2s1`, the inhibition was -79.2%.
The figure for `CCc1cccc(C)c1NC(=O)COC(=O)CNC(=O)c1cccs1` is -18.9%; for `Fc1ccccc1/C=C1\CCCC2=C1Nc1ncnn1C2c1ccccc1F` (stereo unspecified) it is 98.8% (active).
The figure for `CC(C)(C)C(=O)NC(NC(=S)Nc1ccc(S(N)(=O)=O)cc1)C(Cl)(Cl)Cl` (stereo unspecified) is 18.8%; for `CSc1nsc(NC(=O)Nc2ccccc2)n1` it is -31.4%.
`C/C(=N/OC(=O)c1ccc(Br)cc1)c1ccc(C)cc1`: the inhibition is 5.85%.
To `C=CCn1c(=S)[nH]c2nc3c(cc2c1=O)COC(C)(C)C3` belongs -32.6%; to `COc1ccc(C(=O)NC2CCCc3c2cnn3-c2cccc(C)c2C)c(OC)n1` (stereo unspecified), 97.7% (active); to `COc1ccc(/C=N/Nc2cc(N3CCOCC3)nc(C)n2)c(OC)c1`, 19.1%.
To `Cn1c(=O)n(C)c2cc(/C=N/NC(=O)c3cccc(Br)c3)ccc21` belongs 19.4%; to `O=C(CSc1cccc2cccnc12)N/N=C/c1cccnc1`, 54.3% (active).
To `Cc1ccc(CSc2nc3[nH]ncc3c(=O)[nH]2)cc1` belongs -38.4%.
For `CCOc1cc(/C=N/Nc2cc(C)nc3ccc(C)cc23)ccc1O`, the inhibition is 3.4%.
Consider `COc1ccc(C(=O)Nc2ncc3c(n2)-c2ccccc2CC3)cc1`, for which the inhibition was 22.2%.
As to `C=CCNC(=S)NNc1ncnc2sc3c(c12)CC(C)(C)OC3`, the inhibition is 10.5%.
In the case of `CCC12CN3CC(CC)(CN(C1)C31C(=O)N(C)c3ccc(C)cc31)C2=O` (stereo unspecified), the inhibition was 5.2%.
The figure for `CCOc1ccc(CN2CCC(n3nccc3NC(=O)C3CC3)CC2)cc1CO` is 20%; for `COc1ccc(CNC(=O)C(c2ccc(O)cc2)N(Cc2ccco2)C(=O)c2snc(C(N)=O)c2N)cc1` (stereo unspecified) it is 54.5% (active).
As to `COCc1cc(=O)[nH]c(SC)n1`, the inhibition was 5.54%.
Regarding `Cc1ccc(C)c(NC(CC(=O)c2ccccc2)C(=O)OCC(=O)c2cccs2)c1` (stereo unspecified), the inhibition is -9.67%.
The figure for `O=C(CCCN1C(=O)/C(=C/c2ccco2)SC1=S)Nc1ccccc1` is 68.6% (active); for `O=C(c1ccc2c(c1)OCO2)N1CCOCC1` it is 3.71%; for `COC(=O)Cc1ccc(OCC(=O)NC2CCCC2)cc1` it is 8.06%.
On to `N#C/C(=C\c1ccc(-c2cccc([N+](=O)[O-])c2)o1)C(=O)NCCN1CCOCC1`, for which the inhibition is 10.3%.
As for `Cc1cc(C)n(CC(O)COc2ccc(C(C)(C)C)cc2)n1` (stereo unspecified), the inhibition is 0.107%.
To `O=C(CCCN1C(=O)/C(=C\c2ccco2)SC1=S)Nc1cccc2ccccc12` belongs 86.5% (active).
To `O=C(NNC1CC(=O)N(c2cccc(Cl)c2)C1=O)c1cccnc1` (stereo unspecified) belongs 14.9%; to `Cc1cc(CNCc2c(C(=O)N(C)Cc3ccccc3)nc3ccccn23)nn1C`, 35.1%; to `CC(=O)c1cc(CN2CCC(C(=O)Nc3cccc(-c4cscn4)c3)CC2)cs1`, 19.1%.
`COc1ccc(-c2cc(=O)oc3cc(OC(C)C(=O)NCC4CCC(C(=O)O)CC4)ccc23)cc1` (stereo unspecified): the inhibition was -48.8%.
Take `COc1ccc(Cl)cc1NC(=O)NC(C)C(C)(C)C` (stereo unspecified): the inhibition was -21.5%.
The figure for `COc1ccccc1N1CCN(C(=O)c2cc(=O)c3cc(C)cc(C)c3o2)CC1` is 63.5% (active); for `CCC1(C)NC(=O)N(CC(=O)N2CCN(c3cccc(Cl)c3)CC2)C1=O` (stereo unspecified) it is 13.3%; for `N#CC1=C(N)OC2=C(C(=O)CCC2)C1C1CC=CCC1` (stereo unspecified) it is -10%.
As for `COc1ccc(C(=O)COC(=O)c2nn(C)c(=O)c3ccccc23)c(OC)c1`, the inhibition was 3.83%.
`Cc1nc2ccccc2nc(=O)c1NNc1ccc([N+](=O)[O-])cc1`: the inhibition is -2.46%.
As to `NC(=O)C(Cc1ccccc1)NC(=O)C12CC3CC(CC(C3)C1)C2` (stereo unspecified), the inhibition was 2.27%.
To `Cc1c(NC(=O)CN(C)CC(=O)Nc2ccc(F)c(F)c2F)c(=O)n(-c2ccccc2)n1C` belongs 7.46%; to `Cc1cn(COC/C=C/c2ccccc2)c(=O)[nH]c1=O`, 7.02%; to `COc1ccc(CS(=O)/C(Cl)=C(/Cl)C(=O)Nc2ccc(OC)nc2)cc1` (stereo unspecified), 97.2% (active).
For the molecule `CCOc1ccc(Nc2nc(Cl)nc(N3CCN(c4ccc(OC)cc4)CC3)n2)cc1`, the inhibition is 7.3%.
To `CC(=O)N1CCc2c(sc(NC(=O)CCS(=O)(=O)c3ccc(C)cc3)c2C(N)=O)C1` belongs 25.4%; to `CN(C)c1ccc(C=C2C(=O)OC3(CCCC3)OC2=O)cc1`, -3.25%; to `Cc1ccoc1C(=O)Nc1cccc(Oc2ccccc2)c1`, -66.5%.
In the case of `Cc1ccccc1NC(=O)CSc1nc2ccc(Nc3nc(N4CCOCC4)nc(N4CCOCC4)n3)cc2s1`, the inhibition was 80.5% (active).
`COCCN(C(=O)CC1CCCCC1)c1c(N)n(CC(C)C)c(=O)[nH]c1=O`: the inhibition was 13.6%.
In the case of `CCN(CC(=O)Nc1ccc(NC(C)=O)cc1)C(=O)C1CC(=O)N(Cc2ccc(C)cc2)C1` (stereo unspecified), the inhibition is -26.3%.
Turning to `COc1ccc(NS(=O)(=O)c2ccc(NC(=S)NC(=O)/C=C/c3ccc(C)cc3)cc2)nn1`, the inhibition was -0.635%.
